Out of some 340,000 compounds screened, about 4,500 (1.3%) were called active. Entries that show only a call come without a potency. Not shown: some 5% with an inconclusive outcome. This is one part of a sample in which actives are shown more often than they occur. Calls follow the shape of the dose curve; as a rule, active = well fitted inhibition curve with a large enough effect; inconclusive = small, poorly fitted or top-dose-only effect, or another doubt; inactive = no such curve, though single readings can be large or run the other way.
target: DNA polymerase beta (Homo sapiens) (UniProt P06746); assay: qHTS Assay for Inhibitors of DNA Polymerase Beta; settings: Pol beta primer extension/strand displacement, fluorescence kinetic; series mostly up to 114 µM
Method in brief: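 10 nM enzyme + cpd, 15 min RT; start with substrate 50 nM final; read 0 min and after 10 min RT. Corrected, normalized data; 4-parameter Hill curve fit.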
Potency is read from the fitted curve at half-maximal effect.

SMILES	Potency
COc1ccccc1NC(=O)CN1C(=O)c2ccccc2Sc2ccc(C(=O)N3CCCC3)cc21	50.1 µM (active)
Clc1ccc(CSc2nncn3c2cc2occc23)cc1	31.6 µM (active)
Cc1cc(/C=C2\SC(=Nc3ccc(N4CCOCC4)cc3)N(C)C2=O)c(C)n1-c1cccnc1	inactive
COc1ccc(OC(C)C(=O)NCCc2nc3ccccc3[nH]2)cc1 (configuration not stated)	inactive
Cc1ccc(-c2cnc(C3CC3)o2)cc1S(=O)(=O)Nc1cccc(C)c1C	inactive
CCOCCn1c(-c2ccccc2)nc2ccccc21	inactive
COc1ccccc1N1CCN(S(=O)(=O)CCNC(=O)COc2ccc(F)cc2)CC1	inactive
CCOC(=O)C(Cc1ccc(N)cc1)N1C(=O)c2ccccc2C1=O (configuration not stated)	inactive
CC(C)c1ccc(C(=O)OC2CCOC2=O)cc1 (configuration not stated)	20 µM (active)
COc1ccc(-c2c(C)c3ccc(O)c(CN4CCN(C)CC4)c3oc2=O)cc1OC	inactive
O=C(NC(=O)c1ccc(Cl)c(Cl)c1)OC1CCS(=O)(=O)C1 (configuration not stated)	89.1 µM (active)
O=S(=O)(c1ccc2nc(NCc3ccccc3Cl)ccc2c1)N1CCCCC1	inactive
COc1cc(C(=O)N2CCN(c3ccc(Nc4ccc(C)cc4)nn3)CC2)cc(OC)c1OC	inactive
Cc1c(CCNC(=O)c2ccc(C(F)(F)F)cc2)sc2nc(-c3ccc(F)cc3)nn12	inactive
CCNC(=S)N1CCC(c2nc3cc(C)c(C)cc3[nH]2)CC1	inactive
CC(C)c1ccc(OCC(=O)N(Cc2ccc(N(C)C)cc2)C2CCS(=O)(=O)C2)cc1 (configuration not stated)	inactive
O=c1[nH]c(SCc2cccc(F)c2)nc2ccccc12	inactive
Nc1nnnn1CC(=O)N/N=C/c1ccc(-c2cccc(Cl)c2)o1	inactive
Cc1sc(C2C(C#N)=C(N)N(c3cccc(Cl)c3)C3=C2C(=O)CCC3)cc1CN1CCOCC1 (configuration not stated)	inactive
O=C(Nc1ccc2nc(SCC(=O)N3CCCc4ccccc43)sc2c1)c1ccc(Cl)cc1	inactive
CCCCNC(=O)C1CCCN(c2nnc(C)c3c(C)n(-c4ccc(Cl)cc4)nc23)C1 (configuration not stated)	inactive
COc1cc(C(=O)NCCS(=O)(=O)N2CCN(c3ccccc3)CC2)cc(OC)c1OC	inactive
O=C1CSC(=S)N1c1ccc(O)cc1	inactive
Cc1ccc(C(=O)NC(C)c2ccccc2)cc1Br (configuration not stated)	inactive
COc1ccc2[nH]c(C(=O)N/N=C/c3cc(OC)c(OC)c(OC)c3)cc2c1	8.91 µM (active)

SMILES	Potency
COc1cccc(CNC(=O)c2ccc3c(c2)N(Cc2ccc(C(F)(F)F)cc2)C(=O)c2ccccc2S3)c1OC	inactive
CCc1ccccc1NC(=O)CSc1nnc(-c2ccccc2)c(-c2ccccc2)n1	inactive
Cc1ccc(NC(=O)CSc2nc(CSc3ccc(C)cc3)cc(=O)[nH]2)cc1	inactive
Cc1c(CCC(=O)O)c(=O)oc2c(C)c(OCc3ccccc3Cl)ccc12	12.6 µM (active)
Cc1cccc(N2CCN(S(=O)(=O)c3ccc4[nH]c5c(c4c3)CCCCC5)CC2)c1C	inactive
COc1ccc(NC(=O)CSc2nc(NS(=O)(=O)c3ccc(C)cc3)cc(=O)[nH]2)cc1	17.8 µM (active)
CCn1c(SCC(=O)NCc2ccco2)nnc1-c1ccc(N)cc1	inactive
Cc1ccc(Cn2c(C)nc3c(c2=O)c2nc4ccccc4nc2n3Cc2ccco2)cc1	10 µM (active)
CCC(=O)Nc1cccc(-c2nc3cc(C)ccc3o2)c1	inactive
O=C(CNS(=O)(=O)c1cccs1)N1CCN(c2ccccc2Cl)CC1	inactive
Cc1cccc(N2CCN(C(=O)c3oc(=O)c4ccccc4c3-c3ccccc3)CC2)c1C	inactive
CSc1ccccc1NC(=O)CCS(=O)(=O)c1nc(-c2cccs2)cc(C(F)(F)F)n1	inactive
O=C1c2ccccc2NC(c2ccc(-c3cccc(Cl)c3)o2)N1O (configuration not stated)	inactive
Cc1ccc(OCC(=O)NCCCNC(=O)c2ccco2)cc1C	inactive
CCS(=O)(=O)C1=NSC2=NC(=O)/C(=C\c3ccc(OS(=O)(=O)c4ccccc4)cc3)C(=N)N21	inactive
CCC1C/C(=C/c2cccs2)C(=O)/C(=C/c2cccs2)C1 (configuration not stated)	inactive
COc1ccc(NC(=S)NCc2cccs2)c(OC)c1	inactive
CCc1ccc(N(CC)C(=O)CCn2cnc3onc(-c4ccc(F)cc4)c3c2=O)cc1	inactive
COC(=O)c1sc2ncccc2c1-n1c(C)ccc1C	inactive
O=C(O)c1cc(Cl)c(Cl)cc1C(=O)Nc1cccc2ncccc12	inactive
CCc1ccc(CN(Cc2ccco2)C(=O)COc2ccc(Cl)c(C)c2)cc1	inactive
O=C(CCc1ccccc1)NCCc1cccs1	inactive
Cc1ccccc1N1CC(C(=O)Nc2nnc(SCCC3OCCO3)s2)CC1=O (configuration not stated)	14.1 µM (active)
COc1ccccc1CNc1ccc(-c2nc(-c3ccccc3C)no2)cc1[N+](=O)[O-]	inactive
CCCOc1cccc(C(=O)Nc2cccc(NC(=O)c3ccc(C(C)(C)C)cc3)c2)c1	inactive

SMILES	Potency
Cc1ccc(-c2nn(-c3ccccc3)cc2/C=C2\SC(=S)N(CCCCCC(=O)O)C2=O)o1	50.1 µM (active)
COCCNC(=O)c1ccc2c(c1)N(Cc1cccc(Cl)c1)C(=O)c1ccccc1S2(=O)=O	inactive
CC1CCN(S(=O)(=O)c2ccc(NC(=O)C3CC(=O)N(c4ccccc4)C3)cc2)CC1 (configuration not stated)	inactive
COc1ccc(NC(=O)CSC2=Nc3ccccc3C3=NC(CC(=O)NCc4ccccc4OC)C(=O)N23)cc1Cl (configuration not stated)	inactive
CCOc1ccc(OCC)c(NC(=O)CCS(=O)(=O)c2ccc(C)cc2)c1	inactive
CCN1/C(=C\c2ccc3ccccc3[n+]2CC)Sc2cc(C)ccc21	25.1 µM (active)
CCC(C)Nc1oc(-c2ccc(COc3ccc(Cl)cc3)o2)nc1C#N (configuration not stated)	inactive
CCc1nnc(NS(=O)(=O)c2ccc(NC(=S)NC(=O)/C=C/c3cccs3)cc2)s1	89.1 µM (active)
CCC1=C/C(=C\c2ccc3c(c2)OCO3)C(=O)S1	14.1 µM (active)
COC/C=C/C1=CC2=CC(=O)C(C)(OC(=O)CCC(=O)OC)C(=O)C2=CO1 (configuration not stated)	39.8 µM (active)
O=C(Cn1cnc2ccccc21)N/N=C/c1ccco1	inactive
CC(C)c1ccc(NC(=O)c2ccc3c(O)c(S(=O)(=O)c4ccccc4)c(=O)[nH]c3c2)cc1	inactive
COc1ccc(Nc2ncc3c(n2)CCN(C(=O)OC(C)(C)C)C3)cc1	inactive
O=C(NCCCO)C(=O)Nc1c2c(nn1-c1ccc(F)cc1)CSC2	inactive
Cc1cccc(NC(=O)CSc2nnc(-c3ccco3)o2)c1	inactive
CCC(=O)N1c2ccc(S(=O)(=O)NCc3ccco3)cc2CC1C (configuration not stated)	0.398 µM (active)
CCN(CC)CCOC(=O)c1ccc(NC(=O)CNC(=O)c2ccccc2)cc1	inactive
COC(=O)c1ccccc1NC(=O)C1CCN(S(=O)(=O)c2cc(OC)ccc2OC)CC1	inactive
O=C(NCCc1csc(-c2ccc(C(F)(F)F)cc2)n1)C(=O)Nc1ccc(F)c(Cl)c1	inactive
COC(=O)c1ccc(C2C(C(=O)Nc3ccccc3)=C(C)Nc3nc4ccccc4n32)cc1 (configuration not stated)	inactive
O=C(O)CCC(=O)N(Cc1ccccc1)Cc1ccccc1	inactive
Cn1c(SCC(=O)N/N=C/c2ccc(O)c(O)c2)nc2ccccc21	inactive
CCOc1ccccc1CNC(=O)c1ccc(-n2c(C)cc3c2CCC(C)C3)cc1 (configuration not stated)	inactive
CCn1c(C)c(C)c2cc(C(=O)NCCc3cc(OC)ccc3OC)ccc21	inactive
O=C(CSC1=Nc2ccccc2C2=NC(CC(=O)NCc3ccco3)C(=O)N12)NCc1ccco1 (configuration not stated)	39.8 µM (active)

SMILES	Potency
Fc1ccc(Nc2nc(SCc3ccccc3Cl)nc3ccccc23)cc1	inactive
COC(=O)c1cnn(-c2ccc(C(=O)Nc3ccc(OC(F)(F)F)cc3)cc2)c1N	inactive
O=C(N/N=C/c1ccco1)c1ccc(C(=O)N/N=C/c2ccco2)o1	17.8 µM (active)
O=C(CSc1nnc2scc(-c3ccc(F)cc3)n12)NCc1ccco1	inactive
COc1cc2c(C(=O)O)c(C)n(C)c2c2ccccc12	inactive
COc1ccccc1Nc1c2c(nc3ccc(NC(=O)/C=C/c4cc(OC)c(OC)c(OC)c4)cc13)CCCC2	inactive
O=c1[nH]c(N2CCOCC2)nc2ccccc12	inactive
CCOc1ccc(NC(=O)C2CCN(C(=O)N3CCOc4ccccc43)CC2)cc1	inactive
CCc1ccc(NC(=O)COC(=O)c2cccs2)cc1	inactive
O=C(NCc1ccccc1Cl)C1=Cc2cc(Br)ccc2OC1	inactive
CN(C)CCCn1c(-c2ccc(Cl)cc2)csc1=Nc1ccccc1	inactive
O=C(O)C1=C[C@H](c2cccs2)C[C@H](OCCCCO)O1	inactive
Cc1ccc(C(=O)N2CCc3cc(CNC(=O)c4ccc(Br)cc4)ccc32)cc1	inactive
Cc1c(Cl)cccc1NC(=O)N1CCN(C(=O)c2nsc3ccccc23)CC1	inactive
O=C(Nc1ccc2nc(SCCOc3ccccc3)sc2c1)c1ccco1	inactive
CC1=C(C)C(=O)OC(C(C)C2CCC3C4CC=C5CC(OC6OC(COC7OC(CO)C(O)C(O)C7O)C(O)C(O)C6O)CC(O)C5(C)C4CCC23C)C1 (configuration not stated)	inactive
Cc1ccc(Nc2ccc3cc(S(=O)(=O)N4CCCCC4)ccc3n2)cc1F	inactive
COCCCn1c(Cc2csc(Nc3cccc(Cl)c3)n2)nnc1SCC(=O)OC1CCCCC1	44.7 µM (active)
O=C(Nc1ccc(C(=O)N2CCCCC2)cc1)c1cccc([N+](=O)[O-])c1	inactive
O=C(NCc1ccccn1)c1ccc2nc(-c3ccco3)c(-c3ccco3)nc2c1	3.16 µM (active)
Fc1ccc(-c2ccc(-c3nn4c(-c5ccco5)nnc4s3)o2)cc1	44.7 µM (active)
CCOc1ccc(NC(=O)c2ncoc2-c2ccco2)cc1	inactive
